# Measurements as given in the supplement of paper PMC12669032.
# Unmarked numbers belong to inactive results.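 How the source made its calls: active = AUC reduced over 20% with Padj below 0.05 in at least 2 of 3 replicates; inactive = otherwise.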
# System: Collinsella aerofaciens
# Assay: growth AUC relative to DMSO control (median of replicates) (fraction); higher = more growth (less inhibition), active = hit call of the paper
# Conditions: 20 µM; 24 h
# Procedure, shortened: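 Starting at OD600 0.05, gut bacterial monocultures in mGAM were grown anaerobically at 37 °C with 20 µM compound (1% DMSO) under pierced gas-permeable seals. OD600 was read every hour for 24 h, and the lowest OD of each curve was set to 0. Area under the growth curve was normalised to the plate median of solvent-only wells, or to row and column medians on the industrial chemical plate, and the median of three biological replicates grown on separate days is given.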
row,Structure (SMILES),growth AUC
1,Cc1c(N)cccc1N,1.04
2,c1cc2ccc3cccc4ccc(c1)c2c34,0.946
3,O=c1oc2ccccc2c(O)c1C1CC(c2ccc(-c3ccc(Br)cc3)cc2)Cc2ccccc21 (centres undefined),0.911
4,COP(=O)(OC)SCn1c(=O)oc2cc(Cl)cnc21,1.03
5,CNC(=O)ON=C(CSC)C(C)(C)C,0.983
6,COc1ccc(/C(=C/C(=O)N2CCOCC2)c2ccc(F)cc2)cc1OC,0.952
7,Cc1ccc(N=CN(C)C=Nc2ccc(C)cc2C)c(C)c1,1.01
8,Cc1c(COC(=O)[C@@H]2[C@H](/C=C(\Cl)C(F)(F)F)C2(C)C)cccc1-c1ccccc1,0.928
9,CCOP(=S)(OCC)Oc1cc(-c2ccccc2)on1,0.942
10,COP(=O)(OC)C(O)C(Cl)(Cl)Cl (centres undefined),1.01
11,C=CC(N)=O,1.01
12,CNC(=O)Oc1cc(C)c(S(C)=O)c(C)c1 (centres undefined),1.05
13,COP(N)(=O)SC (centres undefined),1.04
14,CCOP(=S)(OCC)Oc1nc(Cl)c(Cl)cc1Cl,0.986
15,CC(=NC#N)N(C)Cc1ccc(Cl)nc1,1.02
16,O=C(NC(=O)c1c(F)cccc1F)Nc1ccc(Cl)cc1,0.955
17,O=C(Nc1ccccc1)c1ccccc1I,1.07
18,COCc1c(F)c(F)c(COC(=O)[C@@H]2[C@@H](C=C(Cl)Cl)C2(C)C)c(F)c1F,1
19,CN1CSC(=S)N(C)C1,1.07
20,O=C1c2ccccc2C(=O)N1SC(Cl)(Cl)Cl,0.983

row,Structure (SMILES),growth AUC
1,CC(C)(C)c1ccc(CCOc2ncnc3ccccc23)cc1,0.943
2,NCP(=O)(O)O,1.05
3,CC1CNC(=S)N1 (centres undefined),1.04
4,CC1(C)[C@H](/C=C(\Cl)C(F)(F)F)[C@@H]1C(=O)O[C@@H](C#N)c1cccc(Oc2ccccc2)c1,0.932
5,COP(=S)(OC)SCN1C(=O)c2ccccc2C1=O,0.965
6,COP(=S)(OC)Oc1ccc(S(C)(=O)=O)c(C)c1,1.01
7,CC(C)NC(=O)N1CC(=O)N(c2cc(Cl)cc(Cl)c2)C1=O,1.05
8,Cc1ccc(NC(=O)c2snnc2C)cc1Cl,1.05
9,COCC(=O)N(c1c(C)cccc1C)N1CCOC1=O,0.997
10,O=C(NC(=O)c1c(F)cccc1F)Nc1ccc(Cl)c(Oc2ncc(C(F)(F)F)cc2Cl)c1,1.08
11,COP(=O)(OC)OC(Br)C(Cl)(Cl)Br (centres undefined),1.03
12,CC(C)(COCc1cccc(Oc2ccccc2)c1)c1ccc(OC(F)(F)Br)cc1,0.953
13,CC1(C)C(C=C(Cl)Cl)C1C(=O)OC(C#N)c1cccc(Oc2ccccc2)c1 (mixture of isomers),0.966
14,CNC(=O)Oc1ccccc1OC(CCl)OC (centres undefined),1.07
15,CCOP(=O)(OCC)Oc1ccc([N+](=O)[O-])cc1,1.05
16,N#Cc1cc(Br)c(O)c(Br)c1,0.968
17,COP(=S)(OC)Oc1cc(Cl)c(I)cc1Cl,0.941
18,COP(=S)(OC)Oc1ccc([N+](=O)[O-])cc1,0.955
19,CC(C)[C@@H](Nc1ccc(C(F)(F)F)cc1Cl)C(=O)OC(C#N)c1cccc(Oc2ccccc2)c1 (some centres undefined),0.933
